Rows were chosen to be rich in hits. Some 7.2% of all compounds tested hit in one or more screens of this group.
MARV entry inh: qHTS for inhibitors of binding or entry into cells for Marburg Virus; Potency, µM (top dose mostly 37.8 µM), inactives show at the highest dose activity change, negative = inhibition, usual class: inhibitors; Marburg virus pseudotyped entry inhibition, cell reporter; 300,000 tested, 1.8% active; calls by dose curve; tested in HEK293 cells
LASV entry inh: qHTS for Inhibitors of binding or entry into cells for Lassa Virus. Potency, µM (titrated, usually from 37.9 µM), without a hit: at the highest dose activity change, negative = inhibition, hits mostly inhibitors. AID 540256, 2011. Lassa virus pseudotype entry inhibition, cell reporter. 300,000 tested, 1.2% active; calls by dose curve; tested in HEK293 cells; also: nearly all actives have a fitted effect of over 50% in size
RE007 growth inh: qHTS Assay for Inhibitors of the HIV-1 protein Vpr | 360,000 tested, 0.21% active | S. pombe RE007 Vpr strain, BacTiter-Glo ATP luminescence, 24 h | Potency, µM (top dose mostly 92.2 µM), for inactives: top-dose activity change, negative = less growth, usual class: inhibitors; active = well fitted falling curve with a large enough effect; inconclusive = small, poorly fitted or top-dose-only effect; inactive = no such curve, though single readings can be large or run the other way; also: nearly all actives have a fitted effect of over 50% in size
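Fission yeast RE007 carrying one integrated HIV-1 vpr copy, seeded at OD 0.01 in PMG+AL medium with 23 nL pinned compound. Grown 24 h at 30 degrees; viability read by BacTiter-Glo luminescence after 5 min.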
Sm TGR inh: qHTS Assay for the Inhibitors of Schistosoma Mansoni Peroxiredoxins. purified TGR, DTNB reduction, TNB absorbance 405 nm. Potency, µM (doses to about 114 µM), without a hit: at the highest dose activity change, negative = inhibition, hits mostly inhibitors. 360,000 tested, 3% active. AID 485364, 2010; also: nearly all actives have a fitted effect of over 60% in size
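TGR 20 nM + NADPH 100 uM (dispensed conc.), cpd preinc 15 min RT; start with NADPH (500 uM addition) then DTNB (15 mM addition). Kinetic TNB absorbance, 405 nm filter. Four-parameter Hill fit across titration.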
FMDV inh: High Throughput Screening for Foot and Mouth Disease Virus Antivirals. FMDV antiviral cell-based qHTS. AID 1159524, 2015. 410,000 tested, 1.2% active. Potency, µM (top dose mostly 57.9 µM), inactives show top-dose activity change, negative = inhibition, usual class: inhibitors; calls by dose curve; tested in HEK293T cells; also: read-out not given here; nearly all actives have a fitted effect of over 45% in size
HCV inhibitor: qHTS Assay for Inhibitors of Hepatitis C Virus (HCV); Huh7.5.1 HCVcc-Cre infection, luciferase reporter, 44 h; 340,000 tested, 3.4% active; Potency, µM (highest dose often 41.8 µM), for inactives: at the top dose activity change, negative = inhibition, usual class: inhibitors; AID 651820, 2012
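Infectious HCVcc-Cre (~0.5 moi) was added to cells just after compound, with cells seeded 4 h earlier at 1,000 per well. Luciferase activity after 44 h culture reported infection; substrate was incubated 15 min at room temperature before reading.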
Numbers without * were called inactive; u = inconclusive; x = no result shown; ! = not confirmed by another sample; [ ] = another dose, or the depositor's remark. Unless noted, calls follow the shape of the dose curve; as a rule, active = well fitted curve in the direction sought with a large enough effect; inconclusive = small, poorly fitted or top-dose-only effect, or another doubt; inactive = no such curve, though single readings can be large; an effect the other way counts as inactive or inconclusive. % is scaled to controls: 0 for no effect and ±100 for the full control effect; potency is read from the fitted curve at half-maximal effect.

SMILES	MARV entry inh	LASV entry inh	RE007 growth inh	Sm TGR inh	FMDV inh	HCV inhibitor
COc1ccc(C(=O)N2CCC(C(=O)Nc3ccccc3Cl)CC2)cc1	10%[46.1 µM]	17%[46.1 µM]	x	2%	-15%	x
O=C(Nc1ccc2nc(-c3ccco3)c(-c3ccco3)nc2c1)N1CCCCCC1	-17%	-10%	-1%	0.71µM*	-12%	2.8µM*
Cn1c(SCC(=O)NCc2ccco2)nnc1C1CC1	x	x	29%	x	13%	23%
CC1CCCN(Cc2c(O)ccc3c(=O)c(Oc4ccccc4Cl)c(C(F)(F)F)oc23)C1 (centres undefined)	1%[46.1 µM]	-11%[46.1 µM]	x	-2%	-5%	x
CCCCn1c(N)c(-c2nc3ccccc3s2)c2c([N+](=O)[O-])nn(CC)c(=O)c21	u	u	-1%	-9%	1%	u
CCCCCCSc1ccc([C@H]2N[C@@](CC(C)C)(C(=O)OC)[C@H]3C(=O)N(C)C(=O)[C@@H]23)cc1OC	x	x	-8%	-1%	13%	7.9µM*
CCc1ccc(-c2cc(C)no2)cc1S(=O)(=O)N1CCN(c2ccccn2)CC1	u	-28%[46.1 µM]	-14%	12%	u	u
NC[C@@H](O)c1ccc(O)c(O)c1	14µM*	x	x	x	31%	x
CCc1ccc(NC(=O)C(=O)N/N=C(\C)CC(=O)Nc2ccc(OC)cc2)cc1	x	x	7%	45µM*	29%	1%
N#Cc1cccc(NC(=O)CSc2ccc3c4c(cccc24)C(=O)c2ccccc2-3)c1	u	u	3%	-3%	-17%	8.9µM*
NC1=C(Cl)C(=O)c2ccccc2C1=O	u	-11%	25µM*	x	u	8.9µM*
N#CC(=C(/N)Sc1ccccc1N)/C(C#N)=C(/N)Sc1ccccc1N	u	x	x	x	-19%	x
COC(=O)C1=C(O)/C(=C\c2cc(C)n(-c3ccccc3C)c2C)N=C1C	u	21%	-4%	25µM*	x	u
CN(CCOc1ccc(Cl)cc1)C(=O)c1cc(-c2ccco2)nc2ccccc12	u	u	6%	11µM*	35µM*	u
O=C(Nc1ccc(Oc2ccc3nc(NC(=O)c4ccco4)[nH]c3c2)cc1)Nc1cc(C(F)(F)F)ccc1F	x	7.9µM*	x	x	x	x
Cc1nnc(C)n1/N=C\c1cc(Br)cc(Br)c1O	-10%	x	x	x	x	x
Cc1ccccc1-c1nn2c(=O)cc(CN3CCN(C(=O)c4ccccc4Br)CC3)nc2s1	x	u	x	1%	-8%	x
Cc1ccc(-c2cc(-c3ccc(C)o3)nc(N)c2C#N)cc1	0%	18%	u	3.2µM*	u	-19%
CCCCn1cc(S(=O)(=O)c2ccc(C)cc2)c(=O)c2cc(F)c(N3CCCCC3)cc21	x	0%[46.1 µM]	x	-5%	-3%	x
O=C(CCS(=O)(=O)c1nc(-c2ccc3c(c2)OCO3)cc(C(F)(F)F)n1)Nc1ccc(F)cc1F	u	12%[46.1 µM]	x	-21%	u	x
COc1ccccc1-c1cc2c(c(OC)c1)OCCN(C(=O)Cn1nc(-c3ccccc3)c3ccccc3c1=O)C2	x	x	x	x	-9%	x
NCCCS(=O)(=O)O	8.2µM*!	u	2%	-1%	-29%	5.6µM*!
Cn1nc([N+](=O)[O-])nc1S(C)(=O)=O	u	u	-8%	u	u	10µM*
O=S(=O)(c1ccc(O)cc1)c1ccc(O)cc1	x	x	11%	6%	1%	0%
CCOc1ccc(NC(=O)CC2C(=O)OCCN2CC)cc1 (centres undefined)	13%[46.1 µM]	-5%[46.1 µM]	x	11µM*	15%	x
SMILES	MARV entry inh	LASV entry inh	RE007 growth inh	Sm TGR inh	FMDV inh	HCV inhibitor
Cc1ccc(NNC(=O)c2c(C)noc2C)cc1Cl	x	x	36%	u	32%	-22%
Cc1ccc(S(=O)(=O)CCC(=O)NCc2ccccc2)cc1	-28%	33%	0%	1%	-16%	1%
COc1ccc2cc(CNc3ccc(C)cc3)c(=O)n(CC(=O)Nc3ccc(C)cc3Cl)c2c1	x	2%[46.1 µM]	x	1%	-11%	x
O=C(NCC[C@H]1CC[C@H](NS(=O)(=O)c2ccc(F)cc2)[C@@H](CO)O1)c1ccc2c(c1)OCO2	x	x	-20%	x	-13%	x
CCC(C(=O)Nc1sc(C(N)=O)c(C)c1C(=O)OC)c1ccccc1 (centres undefined)	13µM*	x	3%	0%	-22%	-36%
Fc1ccc(NC(=S)N2CCn3cccc3C2c2cccnc2)cc1 (centres undefined)	u	12%	-13%	0%	20%	-23%
CCCCCC(=O)Cc1cc(O)cc(O)c1C(=O)Oc1cc(CC(=O)CCCCC)c(C(=O)O)c(OC)c1	x	x	x	x	5%	x
CCOc1ccc(N2C(=O)C(Cl)=C(Nc3ccccc3O)C2=O)cc1	0%	8%	u	18µM*	x	-10%
Cc1ccc(CN(c2ccc(C(=O)N3CCc4ccccc4C3)cc2)S(C)(=O)=O)cc1	0%	u	1%	2%	u	10µM*
COc1ccc(-c2cc3ccc(O)c(CN4CCN(CCO)CC4)c3oc2=O)cc1OC	x	-16%[46.1 µM]	x	-2%	-11%	x
O=C(O)C1Nc2c(C(F)(F)F)ccc(Cl)c2C2C=CCC12 (centres undefined)	x	x	x	u	-26%	-14%
NC(=O)CN1C(=O)/C(=c2\sc3nc(=O)c(Cc4ccccc4)nn3c2=O)c2ccccc21	u	-2%[46.1 µM]	-3%	0.35µM*	-5%	26%
Fc1ccc(C2c3cccn3CCN2C(=S)Nc2cccc(Br)c2)cc1 (centres undefined)	-5%	-61%	-2%	-18%	u	10µM*
CCOc1cc(C(=O)Nc2ccc(C(=O)NCCN(CC)CC)cc2)ccc1OCC(=O)N1CCOCC1	-12%[46.1 µM]	10%	-9%	35µM*	8%	-5%
COc1ccc(S(=O)(=O)Cc2ccc(C(=O)N3CCN(Cc4ccccc4)CC3)o2)cc1	x	x	6%	u	-22%	-14%
CC(=O)Nc1nnc(SCC(=O)NCC2CCCO2)s1 (centres undefined)	-7%	-7%	-4%	-2%	x	19%
COC[C@H]1OC(=O)c2coc3c2[C@@]1(C)C1=C(C3=O)[C@H]2CCC(=O)[C@@]2(C)C[C@H]1OC(C)=O	0.045µM*	x	x	x	x	x
CN=c1scc(C)n1/N=C/c1ccc2c(c1)OCO2	u	3.5µM*	u	-21%	-64%	u
CCOc1ccccc1NC(=O)c1ccc(NC(=O)C2CCCO2)cc1 (centres undefined)	3%[46.1 µM]	x	2%	-1%	13%	11µM*

Bioassay records: PubChem BioAssay, National Center for Advancing Translational Sciences (NCATS)
